Screening data deposited in PubChem BioAssay by National Center for Advancing Translational Sciences (NCATS).
This is a sample that favours compounds with a hit; in the whole collection about 19% have one here.
HT1080 IDH1KD tx = kills HT-1080 cells with IDH1 knockdown; HT-1080 IDH1 knockdown viability, ATP luminescence, 48 h; Potency, µM (top dose mostly 46.1 µM), inactives show at the highest dose activity, negative = toxicity, hits mostly cytotoxic; actives 2% (n = 360,000); AID 686971;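 note: potency is the fitted concentration of half-maximal effect; 0% = DMSO wells and -100% = cell-free medium wells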
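After a 2 h attachment period, IDH1KD HT-1080 cells took pin-transferred compound for 48 h at 37 °C; ATP-based luminescence after 10 min room-temperature reagent incubation reported viability.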
IL-1B inflam inh = inhibitors of inflammasome signaling (IL-1 beta secretion). THP-1 LPS/ATP IL-1B secretion, AlphaLISA, 16 h; hits give low values. activity change, % at 57.5 µM. actives 4.7% (n = 360,000). AID 743279; in the data active = activity change below about -50%; inconclusive = mostly about -30% to -49%
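THP-1 cells pretreated 1 hr with compounds (up to 57.5 uM final), then stimulated with LPS (250 ng/mL final) plus ATP (1.25 mM final); secreted IL-1B measured by AlphaLISA after 16 hr, decreased signal indicating inhibition.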
HT1080-NT tox = kills 2HG-producing HT-1080-NT fibrosarcoma cells; HT-1080-NT fibrosarcoma viability, CellTiter-Glo ATP luminescence, 48 h; Potency, µM (top dose mostly 46.1 µM), for the others: at the top dose activity, negative = less viability, actives largely listed as cytotoxic; actives 1.6% (n = 360,000); AID 686970;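 note: NT is the 2HG producing partner of a matched IDH1 knockdown line; potency is the fitted concentration of half-maximal effect; 0% = DMSO-treated cells and -100% = media-only wells without cells; nearly all actives have a fitted effect of over 55% in size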
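Compounds were tested in concentration-response format on HT-1080-NT cells for 48 hours at 37 degrees C. Cell viability came from CellTiter-Glo luminescence; curves were classified by r2, response magnitude and activity.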
TDP1 cell noCPT = qHTS for Inhibitors of human tyrosyl-DNA phosphodiesterase 1 (TDP1): qHTS in cells in absence of CPT | DT40 Tdp1-/- hTDP1 cells, no CPT, ATP luminescence, 48 h | Potency, µM (titrated, usually from 46.2 µM), for the others: at the highest dose activity change, negative = growth inhibition, hits mostly inhibitors | actives 15% (n = 420,000) | AID 686978, 2013; note: potency is the fitted concentration of half-maximal effect; nearly all actives have a fitted effect of over 55% in size
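Cells were dispensed at 400 per well, compounds added by pin tool, plates incubated ≥48 hr at 37 °C, then CellTiter-Glo added for 30 min at room temperature before luminescence reading. Line: DT40 Tdp1-/- complemented with hTDP1; camptothecin omitted.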
TDP1 cell CPT = growth inhibition of DT40 Tdp1-/-;hTDP1 cells with camptothecin (screen for TDP1 inhibitors). actives 12% (n = 420,000). Potency, µM (top dose mostly 46.2 µM), for the others: at the top dose activity change, negative = growth inhibition, most hits filed as inhibitors. chicken DT40 Tdp1-/-;hTDP1 cells + 20 nM CPT, ATP luminescence, 48 h; note: potency is the fitted concentration of half-maximal effect; nearly all actives have a fitted effect of over 55% in size
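Cell growth measured by CellTiter-Glo luminescence after a minimum 48 h, 37 C compound exposure with 20 nM CPT in Tdp1-knockout DT40 cells stably expressing hTDP1, seeded 400/well; qHTS titration format.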
An asterisk follows results filed as active; ? = inconclusive; . = not tested or not shown; ! = repeats disagree. Unless noted, calls come from the whole dose curve; as a rule, active = well fitted curve in the direction sought with a large enough effect; inconclusive = small, poorly fitted or top-dose-only effect, or another doubt; inactive = no such curve, though single readings can be large; an effect the other way counts as inactive or inconclusive. Unless noted, % is set by controls: 0 for no effect and ±100 for the full control effect.

SMILES	HT1080 IDH1KD tx	IL-1B inflam inh	HT1080-NT tox	TDP1 cell noCPT	TDP1 cell CPT
COC(=O)c1ccc(C2C(C#N)=C(C)NC3=C2C(=O)CC(C)(C)C3)cc1 (configuration not stated)	10%	23	2%	-21%	-22%
C[C@@]12C(=O)Nc3cc(Cl)ccc3C(=O)N1[C@H]1c3cc(Br)ccc3OC[C@@H]1[C@@H]2c1ccccc1	?	-23	?	23µM*	15µM*
O=c1c2ccccc2nc2c3ccccc3c(NCc3ccccn3)nn12	-5%	?	8%	15µM*	?
Cc1cc(C)c2nc(N(Cc3cccnc3)C(=O)CCOc3ccccc3)sc2c1	.	.	.	?	-18%
CC(=O)Nc1ccc(NC(=O)C(C)Oc2ccc(C)nc2[N+](=O)[O-])cc1 (configuration not stated)	7%	13	2%	0%	1%
COC(=O)C1=CN(c2ccc(F)cc2)C(N)=C(C#N)C1c1cccc(OC)c1OC (configuration not stated)	0%	-18	1%	?	?
O=C(c1cn(CCOc2ccccc2F)c2ccccc12)C1CCCCC1	.	.	.	16µM*	?
CCN(c1ccccc1)S(=O)(=O)c1ccc(Oc2ccc(-n3ccnc3)cc2)nc1	?	?	?	8.2µM*	5.2µM*
Cc1ccc(NC(=O)Cn2c(=O)n(Cc3ccccc3)c(=O)c3c(C)c(C(=O)N(C)C)sc32)c(C)c1	.	.	.	-16%	?
Cc1nn2c(-c3cccnc3)ccnc2c1-c1ccccc1	0%	-11	0%	23µM*	?
Cc1ccc(CNC(=O)CN2C(=O)C3CCCCN3c3ccc(C(=O)N(C)C)cc32)cc1 (configuration not stated)	.	.	.	-24%	-6%
O=C(COc1ncnc2ccccc12)N1CCN(S(=O)(=O)c2ccc(Cl)cc2)CC1	7%	-8	-3%	-10%	?
COc1cc(OC)c(CN2CCC(Cc3ccccc3)CC2)cc1Br	-23%	-58*	-26%	?	?
O=C(COC(=O)c1cccc([N+](=O)[O-])c1)c1ccc(OCc2ccccc2)cc1	21%	-12	16%	13µM*	?
CC(=O)NC1=NC(=O)/C(=C/c2cn(C(C)=O)nc2-c2ccccc2)S1	0%	3	11%	?	?
COc1ccc(N2CCN(C(=O)Cn3cnc4sc(C)c(S(=O)(=O)N5CCC(C)CC5)c4c3=O)CC2)cc1	.	.	.	23µM*	?
CC(=O)N1CCN(S(=O)(=O)c2cccc(C(=O)N(Cc3ccccc3)c3ccc(C)cc3)c2)CC1	5%	-7	1%	?	?
O=C(NC1CCCCC1)C(c1ccccc1)n1c(=O)c(-c2cc3ccccc3[nH]2)nc2ccccc21 (configuration not stated)	?	-69*	-27%	?	?
NNC(=O)/C(=C\c1ccco1)NC(=O)c1ccco1	?	97	15µM*	4%	1%
S=C(NCCc1ccc(Cl)cc1)NC1CCCCC1	?	-94*	-24%	?	?
O=c1c2cc(Br)ccc2nc(-c2cccc(C(F)(F)F)c2)n1O	?	73	?	10µM*	18µM*
CCOC(=O)c1c(-c2cccs2)csc1NC(=O)CN(CC)CC	-22%	42	-4%	?	?
C[C@@H]1[C@H]2CCCC[C@H]2CN(C(=O)OC(C)(C)C)[C@@H]1CC(=O)c1ccccc1	-6%	12	-8%	16µM*	?
Cc1nnc(N2CCC(C(=O)N3CCCCCC3)CC2)c2nn(-c3ccc(Cl)cc3)c(C)c12	0%	-26	-14%	?	18µM*
CCN(CC)C(=O)CSc1ncnc2c1cnn2Cc1ccccc1	9%	-3	3%	12µM*	-28%
SMILES	HT1080 IDH1KD tx	IL-1B inflam inh	HT1080-NT tox	TDP1 cell noCPT	TDP1 cell CPT
CCOC(=O)Nc1ccc2c(c1)N(C(=O)OC)c1ccccc1CC2	?	24	?	?	?
COc1ccccc1CNC(=O)C1CCCN(S(=O)(=O)c2cccc3nonc23)C1 (configuration not stated)	7%	7	6%	9%	1%
COC(=O)c1c(NC(=O)/C=C/C(=O)O)sc(C)c1-c1ccc(C(C)C)cc1	?	-101*	?	21µM*	4.6µM*
C/C=C(/C)C(=O)O[C@@H]1c2c(ccc3ccc(=O)oc23)OC(C)(C)[C@@H]1OC(=O)/C(C)=C\C	?	?	?	9.2µM*	16µM*
Fc1ccccc1Oc1nc(-c2ccncc2)nc2ccccc12	-4%	-12	9%	16µM*	?
Cc1cc(C)nc(Nc2n[nH]c(-c3cccc4ccccc34)n2)n1	3%	-13	-1%	?	?
CCOC(=O)[C@@H]1[C@H]2COc3cc(OC)ccc3[C@H]2N2C(=O)N(c3cccc(Cl)c3)C(=O)[C@]12C	-2%	?	-6%	?	15µM*
Cc1c(CCOC(=O)c2ccc([N+](=O)[O-])cc2)sc[n+]1CC(=O)c1ccccc1	2%	-22	12%	?	-23%
COc1ccc(Cl)cc1NC(=O)Cn1c(=O)n(Cc2cccs2)c(=O)c2cccnc21	.	.	.	18µM*	?
COc1ccc(CCNc2ncnc3c2c(C)c(C)n3CCO)cc1OC	1%	-1	6%	8.2µM*	21µM*
CCOc1ccc(NS(=O)(=O)c2ccc(NC(=O)C3CCCO3)cc2)cc1 (configuration not stated)	-16%	15	-6%	?	?
